From PubChem
UHRF1 binding = UHRF1 methylated DNA binding inhibitors, primary screen, counter-screen for MBD2 inhibitor project, biochemical, TR-FRET, human UHRF1, single concentration | E3 ubiquitin-protein ligase UHRF1 (Homo sapiens), Q96T88 | UHRF1 binding to methylated oligo | inhibition, % at 4.4 µM | 370,000 compounds, 0.75% hits; in the data active means inhibition above about 21%;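 further: UHRF1 SRA domain binding a hemimethylated CpG hairpin DNA probe; 0% = median of test compound wells and 100% = reference inhibitor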
LEDGF integ inh = blockers of LEDGF/p75-dependent integrase strand transfer – biochemical, TR-FRET, high throughput, primary screen. 370,000 compounds, 0.64% hits. TR-FRET IN-LEDGF/p75 DNA integration, Eu/Cy5. inhibition, % at 3.7 µM. AID 743269, 2014;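 active means inhibition above the screen-wide mean plus 3 SD, cut at about 13% in these data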;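 further: signal is the Cy5 over europium emission ratio at 671 and 618 nm; 0% = plate median of compound wells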
MBD2 DNA inh = inhibitors of MBD2 binding to methylated DNA, primary screen, biochemical, TR-FRET, DNA-binding domain, human | Methyl-CpG-binding domain protein 2 (Homo sapiens), Q9UBB5 | MBD2 binding to methylated oligonucleotide | inhibition, % at 4.4 µM | 370,000 compounds, 0.31% hits; in the data active means inhibition above about 13%
Target sequence (Q9UBB5 whole entry, looked up, the tested form may be a part): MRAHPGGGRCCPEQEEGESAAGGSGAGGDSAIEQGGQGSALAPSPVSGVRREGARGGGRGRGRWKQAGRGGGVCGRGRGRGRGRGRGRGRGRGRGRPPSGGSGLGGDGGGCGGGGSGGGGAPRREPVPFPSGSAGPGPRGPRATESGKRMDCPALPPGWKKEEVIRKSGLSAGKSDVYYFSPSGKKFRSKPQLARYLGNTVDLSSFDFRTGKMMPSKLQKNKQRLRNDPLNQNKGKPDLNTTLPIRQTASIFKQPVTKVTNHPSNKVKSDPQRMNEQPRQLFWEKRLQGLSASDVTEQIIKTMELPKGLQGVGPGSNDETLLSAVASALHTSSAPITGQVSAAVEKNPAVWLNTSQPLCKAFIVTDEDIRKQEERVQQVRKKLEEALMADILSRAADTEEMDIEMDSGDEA
Casp6 inh = human caspase-6 inhibitors, primary screen, biochemical, VEID-R110 fluorescence, single point, set 2; P55212; purified caspase-6, Z-VEID-R110 cleavage fluorescence; inhibition, % at 12.5 µM; 350,000 compounds, 0.53% hits;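 active means mean inhibition across replicates at least about 35%, with every replicate also reaching that limit, limit read from the data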;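 further: 0% = median of neutral control wells and 100% = no fluorescence left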
Active calls of the source: *; . = not tested or not shown. Rows were chosen to be rich in hits. Some 1.4% of all compounds tested hit in one or more screens of this group.

SMILES	UHRF1 binding	LEDGF integ inh	MBD2 DNA inh	Casp6 inh
COc1ccc(CCNC(=O)c2cc(-c3ccccn3)nc3ccccc23)cc1	-1.0	-1.4	4.5	-3.8
O=C(CC1CCCC1)NNC(=O)c1ccccc1O	36.2*	-5.5	4.2	-7.7
COc1ccc(-n2nnnc2C(c2cc3ccccc3o2)N2CCN(C/C=C/c3ccccc3)CC2)cc1 (configuration not stated)	22.6*	10.4	5.3	-5.1
COc1ccc(CN(C)C[C@@H]2Oc3ccc(NS(=O)(=O)c4cccs4)cc3CC(=O)N([C@H](C)CO)C[C@@H]2C)cc1	.	.	.	0.2
CCn1c2ccccc2c2cc(NC(=O)C(=O)N3CCOCC3)ccc21	22.9*	-4.9	-1.4	.
COc1ccc(C(=O)OCC(=O)Nc2sccc2C(N)=O)cc1OC	-2.9	-0.7	3.6	1.3
CCCNC(=O)Nc1ccc2c(c1)C(=O)N(C)[C@H]1CC[C@H](CC(=O)Nc3ccccc3F)O[C@@H]1CO2	.	.	.	2.1
COc1ccc(-c2ccc([C@H]3[C@H]4CN(C(=O)C5CCOCC5)CC(=O)N4[C@H]3CO)cc2)cc1	.	.	.	-0.2
O=C1c2ccccc2C(=O)C1(CO)c1ccccc1	-1.5	-1.8	-10.6	38.4*
O=C(c1ccccc1F)N1CC[C@@H]2[C@H](CO)Nc3ccc(-c4ccc(F)cc4)cc3[C@@H]21	.	.	.	3.3
Cc1ccc(NC(=O)c2ccc([N+](=O)[O-])o2)cc1S(=O)(=O)N1CCOCC1	-0.1	4.9	-0.7	40.5*
COC(=O)/C(C(C)=O)=C(/C=C/C=C/N(C)C)N(C)C	3.9	4.4	5.4	0.4
CC(=O)Nc1ccc(NC(=O)/C(=C/c2ccco2)NC(=O)c2ccccc2)cc1	2.1	-1.4	6.1	1.1
CC(=O)NC[C@@H]1[C@H](c2ccc(C3=CCCC3)cc2)[C@H](CO)N1C(=O)NC(C)C	.	.	.	-0.3
COc1ccc(OC)c(NC(=O)C2(C)CCN2C(=O)CC2CC2)c1 (configuration not stated)	28.2*	2.7	1.1	-1.4
Cc1cccc(C)c1NC(=O)C(C1CC1)n1c(=O)c(-c2ccccc2)nc2ccccc21 (configuration not stated)	1.9	-3.0	-4.4	2.1
CSc1nnc(-c2ccccc2)c(-c2ccccc2)n1	2.8	3.4	2.5	-0.2
COc1ccc(-c2nnc3sc(-c4ccco4)nn23)cc1OC	-5.1	-3.1	2.3	.
COc1ccc(CN=C(N)N=C(N)N)cc1Cl	-0.9	-4.6	1.0	56.1*
Cc1cc(C)cc(C(=O)NCCn2cc(SCC(=O)N3CCOCC3)c3ccccc32)c1	37.8*	2.1	2.4	-0.6
Oc1c(CN2CCOCC2)cc(CN2CCOCC2)cc1CN1CCOCC1	23.8*	-7.0	3.3	-21.5
Cc1cccn2c(/C=N/OCc3cccc(F)c3)c(-c3ccc(Cl)cc3)nc12	22.8*	-0.9	7.7	.
CC1CCc2nc3ccc(S(=O)(=O)N4CCC(C(=O)NCc5ccccc5Cl)CC4)cc3c(C(=O)O)c2C1 (configuration not stated)	-1.7	4.5	-7.5	44.8*
CC(=O)c1ccc(OCc2cn(CC(=O)c3ccc(O)cc3)nn2)c(C)c1	22.8*	3.1	11.3	7.5
Cc1ccc(CNC(=O)c2ccc(-n3cccc3)cc2)cc1	35.0*	11.2	10.5	6.1
SMILES	UHRF1 binding	LEDGF integ inh	MBD2 DNA inh	Casp6 inh
CN(Cc1ccccc1)C(=O)C1CCN(S(=O)(=O)c2ccc3nc4c(c(C(=O)O)c3c2)CCCC4)CC1	1.1	4.6	2.2	61.6*
O=C(NCC(c1cccs1)N1CCOCC1)c1cc([N+](=O)[O-])cc([N+](=O)[O-])c1 (configuration not stated)	1.4	-0.8	7.2	0.4
O=C(C1CCOCC1)N1CC(=O)N2[C@H](C1)[C@H](c1ccc(C#CC3CC3)cc1)[C@@H]2CO	.	.	.	-2.1
Cc1cc(C(=O)OCC(=O)Nc2cccc(S(N)(=O)=O)c2)c2ccccc2n1	22.7*	1.6	-1.8	0.9
CCN(CC)CCNc1ncnc2c1sc1nc(N3CCCC3)c3c(c12)CC(C)(C)OC3	22.7*	3.0	7.2	0.5
CCOC(=O)c1c(C)n(-c2ccc(C)cc2)c2c(C(C(C)=O)C(=O)O)c(Br)c(O)c(O)c12 (configuration not stated)	-1.6	1.7	3.7	.
Cc1ccc(-c2nc3ccc(Cl)cn3c2CC2CCCCC2)cc1	1.5	1.1	-2.6	-1.6
CC(NCC(O)c1ccc([N+](=O)[O-])cc1)C12CC3CC(CC(C3)C1)C2 (configuration not stated)	21.7*	4.1	-3.9	-2.0
COc1ccccc1NC(=O)N1CC(=O)N2[C@@H](CO)[C@@H](c3ccc(C#Cc4ccc(F)cc4)cc3)[C@@H]2C1	.	.	.	-0.7
CCNc1nc(NCC)n2c(SCC(=O)Nc3ccc(C)c(C)c3)nnc2n1	3.5	-3.3	5.1	36.5*
O=C(Nc1ccnn1C1CCN(C(=O)c2c(F)cccc2F)CC1)C1CC1	3.3	-2.6	5.2	1.8
COc1ccccc1CNC(=O)C1CCN(S(=O)(=O)c2ccc3nc4c(c(C(=O)O)c3c2)CCCC4)CC1	0.1	2.4	0.3	49.9*
COCC(=O)Nc1ccc2c(c1)C(=O)N(C)C[C@H](OC)[C@H](C)CN(C(=O)c1cnccn1)[C@H](C)CO2	.	.	.	0.0
Cc1ccc(C)c(OCC(=O)N(Cc2nnc(-c3ccccc3Cl)o2)C2CC2)c1	-1.1	-0.1	2.7	1.2
Cc1ccc(-c2nc3ccc(Cl)cn3c2Cc2ccsc2)cc1	3.4	-2.5	0.4	37.3*
O=C(Nc1cccc(S(=O)(=O)N2CCOCC2)c1)c1ccc2ccccc2n1	22.0*	-5.0	0.7	1.8
COc1ccc(N2CC(C)(C)[C@H](CC(=O)Nc3ccc(Br)cc3)C2=O)cc1	-1.2	3.5	5.0	1.0
O=C(C[C@@H]1C[C@H]2c3cc(NC(=O)NC4CCCC4)ccc3O[C@H]2[C@H](CO)O1)NCc1ccncc1	.	.	.	-0.7
Cc1ccc2nc(-c3ccco3)c(Cc3ccsc3)n2c1	22.9*	-1.0	7.4	7.5
COc1ccc(N/C(=N\c2nc(C)cc(C)n2)NC(C)=O)cc1OC	12.5	4.8	-4.7	.
